Results filed as inconclusive are left out. A call without a number means that no potency is given here. Unmarked numbers belong to inactive results. Calls of active or inactive are those of the source. Unless noted, calls follow the shape of the dose curve; as a rule, active = well fitted curve in the direction sought with a large enough effect in the repeat runs; inconclusive = weak or mixed curves; inactive = no such curve, though single readings can be large; an effect the other way counts as inactive or inconclusive.
Assays:
[1] = qHTS assay to identify small molecule antagonists of the retinoid acid receptor (RAR) signaling pathway - cell viability counter screen (AID 1159551); details: C3RL4 cells viability, ATP luminescence (CellTiter-Glo), 6 h; series mostly up to 92.4 µM; also: nearly all actives have a fitted effect of over 35% in size; also: potency is read from the fitted curve at half-maximal effect
Outline: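 Measured by luminescent ATP detection, viability reflects C3RL4 cells treated 6 h at 37 C with test chemicals in the presence of 1 uM (final) retinol.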

[2] = qHTS assay to identify small molecule antagonists of the retinoic acid receptor (RAR) signaling pathway (AID 1159552; also: nearly all actives have a fitted effect of over 50% in size; also: potency is read from the fitted curve at half-maximal effect); details: C3RL4 RARE luciferase reporter, retinol-stimulated, 6 h; series mostly up to 92.4 µM
Outline: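 Overnight-plated C3RL4 reporter cells get compound, then retinol to 1 uM final; plates sit 6 hr at 37 C, 5% CO2. A luciferase reagent is added and light output recorded after 30 min at room temperature.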

[3] = qHTS assay to identify small molecule agonists of the retinoic acid receptor (RAR) signaling pathway (AID 1159553); details: C3RL4 RARE luciferase reporter, agonist, 6 h; activation: at 73.3 µM (top of the series); also: potency is read from the fitted curve at half-maximal effect
Outline: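 6 hr compound exposure (DMSO vehicle) of overnight-plated C3RL4 RARE-luc cells at 37 C; luminescence quantified after 30 min RT with luciferase reagent.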

[4] = qHTS assay to identify small molecule antagonists of the estrogen related receptor (ERR) signaling pathway - cell viability counter screen (AID 1224818); details: ERR reporter cell line viability counter screen; series mostly up to 46.1 µM
Outline: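 Compounds dissolved in DMSO were applied to ERR cells seeded at 2,000 per well 6 h earlier. Cell viability followed 17.5 h later via 30-min CellTiter-Fluor fluorescence.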

[5] = qHTS assay to identify small molecule antagonists of the estrogen related receptor signaling pathway with the pleiotropic PPARgamma coactivator (PGC) cell viability counter screen (AID 1224822); details: ERR/PGC reporter cell line viability counter screen; series mostly up to 46.1 µM
Outline: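 Counter screen for cell viability: PGC/ERR cells, 6 h pre-incubation after plating, 17.5 h compound exposure at 37 C, fluorescence from CellTiter-Fluor after 30 min.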

[6] = qHTS assay to identify small molecule agonists of the estrogen related receptor (ERR) signaling pathway (AID 1224820); details: ERR reporter cell line, luciferase agonist mode; series mostly up to 46.1 µM
Outline: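 Following a 6 h settling period, 2,000 ERR cells per well receive DMSO-dissolved compounds by pin tool and incubate 18 h at 37 C; agonist activity is scored from One-Glo luminescence read 30 min post-addition.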

[7] = test system: estrogen-related receptor alpha (ERRalpha) with PGC-1alpha coactivator, human; experiment: qHTS assay to identify small molecule antagonists of the estrogen related receptor signaling pathway with the pleiotropic PPARgamma coactivator (PGC) (AID 1224821; calls by dose curve;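 also: lower luminescence signal means antagonism of PGC/ERR signalling; nearly all actives have a fitted effect of over 50% in size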); details: ERR/PGC reporter cell line, luciferase, antagonist mode; series mostly up to 46.1 µM
Outline: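 Screening used NTP's PGC/ERR cells, dosed via pin tool with compound in DMSO alongside positive and negative controls. After 18 h at 37 C, One-Glo reagent sat 30 min at room temperature before luminescence detection.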

[8] = qHTS assay to identify small molecule antagonists of the estrogen related receptor (ERR) signaling pathway (AID 1224819;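 also: luminescence from an ERR-driven luciferase reporter measured with One-Glo reagent; nearly all actives have a fitted effect of over 50% in size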); details: ERR reporter cell line, luciferase inhibition; series mostly up to 46.1 µM
Outline: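 Compounds dissolved in DMSO were pin-transferred onto ERR cells that had been plated 6 h earlier, and cells were then incubated 18 h at 37 C; signal was luciferase luminescence via One-Glo.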

**Q.** What does the source list for C=C(C)[C@@H]1CCC2=CCC[C@@H](C)[C@]2(C)C1?
**A.** Potency [1]: inactive; Potency [2]: inactive; Potency [3]: inactive

**Q.** With COc1ccccc1N1CCN(CC(O)COc2cccc3ccccc23)CC1 (stereo unspecified) as the compound, how does the Potency [1] read?
**A.** inactive

**Q.** And the Potency [2]?
**A.** 26.6 µM (active)

**Q.** And the Potency [3]?
**A.** inactive

**Q.** And the outcome [4]?
**A.** inactive

**Q.** And the outcome [5]?
**A.** inactive

**Q.** What does the source list for Clc1ccc(Nc2nnc(Cc3ccncc3)c3ccccc23)cc1?
**A.** Potency [1]: inactive; Potency [2]: inactive; Potency [3]: inactive

**Q.** For O=C(Nc1cccc2c(=O)cc(-c3nn[nH]n3)oc12)c1ccc(OCCCCc2ccccc2)cc1, which Potency [2] is on record?
**A.** inactive

**Q.** What about the Potency [3] of the same compound?
**A.** inactive

**Q.** What does the source list for CC(=O)OCCN(CCOC(C)=O)c1ccc(N=Nc2ccc([N+](=O)[O-])cc2C#N)cc1?
**A.** Potency [1]: 48.6 µM (active); Potency [2]: inactive

**Q.** What does the source list for CCCC(C(=O)OCCN(CC)CC)(c1ccccc1)c1ccccc1?
**A.** outcome [6]: inactive; outcome [7]: inactive

**Q.** For CC(C)=CC(=O)C=C(C)C, which Potency [1] is on record?
**A.** inactive

**Q.** And the Potency [2]?
**A.** inactive

**Q.** What about the Potency [3] of the same compound?
**A.** inactive

**Q.** Which results are given for Nc1ccc(N=Nc2ccccc2)c(N)c1?
**A.** Potency [1]: inactive; Potency [2]: inactive; Potency [3]: 0.238 µM (active)

**Q.** Which results are given for Nc1nc2ccc([N+](=O)[O-])cc2s1?
**A.** Potency [2]: inactive; Potency [3]: inactive; outcome [4]: inactive; outcome [5]: inactive

**Q.** Which results are given for CS(=O)(=O)c1ccc(-c2cn3ccccc3n2)cc1?
**A.** Potency [1]: 11.9 µM (active); Potency [2]: inactive; Potency [3]: 1.68 µM (active)

**Q.** Which results are given for O=C(CCc1ccc(O)cc1)c1c(O)cc(O)cc1O?
**A.** Potency [1]: inactive; Potency [2]: inactive; outcome [4]: inactive; outcome [8]: inactive; outcome [6]: inactive; outcome [7]: inactive; outcome [5]: inactive

**Q.** For Cc1cc(=O)c2c(O)c3c(O)cc(=O)c4c3c3c(cc(O)c1c23)C(C)(C)C=4O, which activity, negative = inhibition [2] is on record?
**A.** -5.37% [at 19 µM]

**Q.** For Oc1cccc(O)c1O, which Potency [2] is on record?
**A.** inactive

**Q.** What about the activation [3] of the same compound?
**A.** 3.27% (active)

**Q.** For C/C=C\C/C=C/CCCCCCCCOC(C)=O, which Potency [3] is on record?
**A.** inactive

**Q.** With O=C(CCCN1CC=C(n2c(=O)[nH]c3ccccc32)CC1)c1ccc(F)cc1 as the compound, how does the Potency [1] read?
**A.** inactive

**Q.** What about the Potency [2] of the same compound?
**A.** inactive

**Q.** What about the Potency [3] of the same compound?
**A.** inactive

**Q.** For CN(C(=O)CN(CCO)CC(=O)N(C)C(C)(C)Cc1ccccc1)C(C)(C)Cc1ccccc1, which Potency [2] is on record?
**A.** 29.8 µM (active)

**Q.** What about the Potency [3] of the same compound?
**A.** inactive

**Q.** With CC(=O)Oc1ccc([N+](=O)[O-])cc1CCl as the compound, how does the Potency [2] read?
**A.** inactive

**Q.** What about the Potency [3] of the same compound?
**A.** 68.6 µM (active)

**Q.** With C[C@H]1c2cccc(O)c2C(O)=C2C(=O)[C@]3(O)C(O)=C(C(N)=O)C(=O)[C@@H](N(C)C)[C@@H]3[C@@H](O)[C@@H]21 as the compound, how does the Potency [1] read?
**A.** inactive

**Q.** What about the outcome [4] of the same compound?
**A.** inactive

**Q.** And the outcome [6]?
**A.** inactive

**Q.** And the outcome [5]?
**A.** inactive

**Q.** With O=C1c2ccccc2C(=O)c2c(O)c(O)cc(O)c21 as the compound, how does the Potency [3] read?
**A.** inactive

**Q.** Which Potency [2] does the source give for CC(C)(C)CC(=O)OCC(=O)[C@@]1(O)CC[C@H]2[C@@H]3CCC4=CC(=O)C=C[C@]4(C)[C@H]3[C@@H](O)C[C@@]21C here?
**A.** 33.5 µM (active)

**Q.** And the Potency [3]?
**A.** inactive

**Q.** Which Potency [1] does the source give for CC(C)C[C@H](NC(=O)[C@H](CCc1ccccc1)NC(=O)CN1CCOCC1)C(=O)N[C@@H](Cc1ccccc1)C(=O)N[C@@H](CC(C)C)C(=O)[C@@]1(C)CO1 here?
**A.** inactive

**Q.** What about the Potency [2] of the same compound?
**A.** inactive

**Q.** And the Potency [3]?
**A.** 0.0473 µM (active)

**Q.** With C/C=C(/C(=C/C)c1ccc(O)cc1)c1ccc(O)cc1 as the compound, how does the Potency [3] read?
**A.** inactive

**Q.** What does the source list for CCCCN1CCCC1C(=O)Nc1c(C)cc(C)cc1C (stereo unspecified)?
**A.** Potency [1]: inactive; Potency [2]: inactive; Potency [3]: inactive

**Q.** Which Potency [1] does the source give for CC=C(Cl)Cl here?
**A.** inactive

**Q.** What about the Potency [2] of the same compound?
**A.** inactive

**Q.** And the Potency [3]?
**A.** inactive

**Q.** With O=C1CCCCCCCCCCOCCCCO1 as the compound, how does the Potency [1] read?
**A.** inactive

**Q.** And the Potency [2]?
**A.** inactive

**Q.** And the Potency [3]?
**A.** inactive

**Q.** For CCCCCCCCCCCCCCN(CCO)CCO, which Potency [2] is on record?
**A.** 30.6 µM (active)

**Q.** Which Potency [2] does the source give for Brc1cc2ccccc2c2ccccc12 here?
**A.** inactive

**Q.** What about the Potency [3] of the same compound?
**A.** inactive

**Q.** With O=Cc1c2ccccc2c(Cl)c2ccccc12 as the compound, how does the Potency [1] read?
**A.** inactive

**Q.** What about the Potency [2] of the same compound?
**A.** inactive

**Q.** And the Potency [3]?
**A.** inactive

**Q.** What does the source list for CC(C)(O)c1ccc(CNC(=O)c2cccnc2Oc2ccc3nonc3c2)cc1?
**A.** Potency [1]: inactive; Potency [3]: inactive

— PubChem BioAssay (Tox21)
